Screen size: about 1,300 compounds; about 980 (75%) were called active. About 4% were inconclusive and are not listed. The list shows a part of the results.
target: Sulfhydryl oxidase 1 (Homo sapiens) (UniProt O00391); assay: QSOX1 enzyme inhibitors, primary screen, biochemical, HyperBlu H2O2 luminescence, HTS (AID 1347420); settings: recombinant QSOX1, HyperBlu H2O2 luminescence; at 12.5 µM; active compounds read high; active = any value above zero; further: values above 100% were filed as inconclusive
Sequence (O00391 whole entry, looked up): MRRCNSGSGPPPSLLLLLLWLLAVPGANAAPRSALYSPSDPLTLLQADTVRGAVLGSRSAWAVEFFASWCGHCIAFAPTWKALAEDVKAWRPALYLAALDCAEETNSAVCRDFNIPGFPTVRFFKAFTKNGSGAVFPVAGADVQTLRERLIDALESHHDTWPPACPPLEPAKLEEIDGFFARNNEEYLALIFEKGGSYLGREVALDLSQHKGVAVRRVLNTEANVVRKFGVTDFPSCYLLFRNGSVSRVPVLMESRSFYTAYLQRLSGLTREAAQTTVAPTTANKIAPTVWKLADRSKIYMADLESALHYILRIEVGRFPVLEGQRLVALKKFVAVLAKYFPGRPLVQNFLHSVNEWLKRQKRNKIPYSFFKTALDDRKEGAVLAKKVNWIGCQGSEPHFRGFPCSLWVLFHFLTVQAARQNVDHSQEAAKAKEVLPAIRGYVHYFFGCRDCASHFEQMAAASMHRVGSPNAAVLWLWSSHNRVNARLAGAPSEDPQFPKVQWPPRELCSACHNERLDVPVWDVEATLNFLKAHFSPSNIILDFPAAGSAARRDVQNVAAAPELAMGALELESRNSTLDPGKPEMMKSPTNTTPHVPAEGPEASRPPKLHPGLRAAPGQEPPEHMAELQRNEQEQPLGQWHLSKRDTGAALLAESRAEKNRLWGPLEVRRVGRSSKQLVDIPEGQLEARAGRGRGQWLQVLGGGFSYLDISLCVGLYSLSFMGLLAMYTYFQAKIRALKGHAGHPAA

| SMILES | inhibition |
| --- | --- |
| CCCCCCCCCCC/C=C\C(C)(C)/C=C\CCCC(=O)O | 25.2% (active) |
| O=C(CCCN1CCC(O)(c2ccc(Cl)cc2)CC1)c1ccc(F)cc1 | 4.3% (active) |
| N[C@@H](CCC(=O)N[C@H](CSN=O)C(=O)NCC(=O)O)C(=O)O | 15.7% (active) |
| O=C(/C=C/c1ccc(O)c(O)c1)OCCc1ccccc1 | 98.9% (active) |
| C=C[C@@]1(C)CC(=O)[C@]2(O)[C@@]3(C)[C@H](O)CCC(C)(C)[C@@H]3[C@H](O)[C@H](OC(C)=O)[C@@]2(C)O1 | -4.2% (inactive) |
| c1ccc(-c2ccccn2)nc1 | 7.1% (active) |
| O=C1c2ccccc2C(=O)c2c(NCCc3ccc(O)cc3)ccc(NCCc3ccc(O)cc3)c21 | 60.9% (active) |
| Cc1nnc(SCC2=C(C(=O)O)N3C(=O)[C@@H](NC(=O)Cn4cnnn4)[C@H]3SC2)s1 | 10.4% (active) |
| C#CCN(C)Cc1ccccc1 | -4.3% (inactive) |
| COc1ccc2c(c1)c(CC(=O)O)c(C)n2C(=O)c1ccc(Cl)cc1 | 15.5% (active) |
| Cc1cc2c(cc1Cl)N(C(=O)Nc1ccc(Oc3cccnc3C)nc1)CC2 | 2.9% (active) |
| NC(N)=Nc1nc(CSCC/C(N)=N/S(N)(=O)=O)cs1 | 19.1% (active) |
| O=C(O)C1=CCCN(CCON=C(c2ccccc2)c2ccccc2)C1 | -7.5% (inactive) |
| O=C1N(c2ccccc2)c2ccccc2C1(Cc1ccncc1)Cc1ccncc1 | 7.6% (active) |
| CCCCCCCCCCCCCCCCCCNC(=O)OCC(COP(=O)([O-])OCC[n+]1ccsc1)OC (stereo unspecified) | 10.6% (active) |
| O=C1Cc2cc(CCN3CCN(c4nsc5ccccc45)CC3)c(Cl)cc2N1 | -10.1% (inactive) |
| COC1=C(OC)C(=O)c2ccccc2C1=O | 37.3% (active) |
| O=C1Cc2c([nH]c3ccc(Br)cc23)-c2ccccc2N1 | 1.7% (active) |
| COc1cc(/C=C(\C#N)C(=O)Nc2nnc(C(F)(F)F)s2)ccc1OCc1ccc(C(F)(F)F)cc1C(F)(F)F | -0.4% (inactive) |
| CN1C2CCC1CC(OC(c1ccccc1)c1ccccc1)C2 (stereo unspecified) | 7.5% (active) |
| Cc1cc(NC(=O)Nc2ccc3c(ccn3C)c2)sn1 | 13.4% (active) |
| O=C(CCc1ccc(O)cc1)c1c(O)cc(O)cc1O | 35.5% (active) |
| COc1cc2c(c(OC)c1OC)-c1ccc(OC)c(=O)cc1[C@@H](NC(C)=O)CC2 | -1% (inactive) |
| CC(C)Cn1c(=O)n(C)c(=O)c2[nH]cnc21 | -4.6% (inactive) |
| NC(C(=O)N[C@@H]1C(=O)N2C(C(=O)O)=C(Cl)CS[C@H]12)c1ccccc1 (stereo partly specified) | 23.8% (active) |
| CC1=C(C(=O)O)N2C(=O)[C@@H](NC(=O)C(N)C3=CCC=CC3)[C@H]2SC1 (stereo partly specified) | 20.2% (active) |

| SMILES | inhibition |
| --- | --- |
| NO | -43.8% (inactive) |
| COC(=O)[C@@H]1[C@H]2C[C@H]3c4[nH]c5ccccc5c4CCN3C[C@@H]2CC[C@@H]1O | -38.2% (inactive) |
| CCN(CC)CCOC(=O)c1ccc(N)cc1 | -5.5% (inactive) |
| CCCCCN(C)CCC(O)(P(=O)(O)O)P(=O)(O)O | -4.8% (inactive) |
| CC(C)NC[C@H](O)COc1ccc(CC(N)=O)cc1 | -4.6% (inactive) |
| Oc1cc(O)c2c(c1)O[C@H](c1ccc(O)c(O)c1)[C@@H](O)C2 | 72.1% (active) |
| O=C(Nc1ccccc1)c1cc([N+](=O)[O-])ccc1Cl | 35.3% (active) |
| COc1cccc2c1[C@@H]1CN(CCCCn3c(=O)[nH]c4c(sc5ncc(-c6ccccc6)nc54)c3=O)C[C@@H]1CO2 | 47% (active) |
| Cc1nc2sccn2c(=O)c1CCN1CCC(=C(c2ccc(F)cc2)c2ccc(F)cc2)CC1 | 7.1% (active) |
| NC1(C(=O)O)CC1 | 0.9% (active) |
| NS(=O)(=O)C#Cc1ccccc1 | 7% (active) |
| O=C1NCC2(CCN(CCc3ccccc3)CC2)O1 | 10.5% (active) |
| CC(C)(C)c1ccc(S(=O)(=O)/C=C/C#N)cc1 | 3.4% (active) |
| Oc1cc2c(c(Cl)c1O)CCNCC2c1ccccc1 (stereo unspecified) | 93.6% (active) |
| NC(N)=NC(=O)c1nc(Cl)c(N2CCCCCC2)nc1N | 24.3% (active) |
| O=c1[nH]c(=O)n([C@H]2C[C@H](O)[C@@H](CO)O2)cc1Br | 6.3% (active) |
| C#C[C@]1(O)CC[C@H]2[C@@H]3CCC4=Cc5oncc5CC4(C)[C@H]3CCC21C (stereo partly specified) | 22.1% (active) |
| CCc1c(C(=O)NCCc2ccc(N3CCCCC3)cc2)[nH]c2ccc(Cl)cc12 | 13.2% (active) |
| CC(=O)N[C@@H](Cc1c[nH]c2ccccc12)C(=O)OCc1cc(C(F)(F)F)cc(C(F)(F)F)c1 | 4.9% (active) |
| CCCCC1C(=O)N(c2ccccc2)N(c2ccccc2)C1=O | 11.8% (active) |
| Cc1cc2c(cc1Cl)N(C(=O)Nc1ccnc3ccccc13)CC2 | 52.9% (active) |
| Cn1c(=O)[nH]c2ncn(C)c2c1=O | -0.4% (inactive) |
| CCCCCCCC/C=C\CCCCCCCC(=O)NCCO | 0.4% (active) |
| CCN(CC)CCNC(=O)c1ccc(NS(C)(=O)=O)cc1 | 9.7% (active) |
| CN(C)CCC(c1ccc(Cl)cc1)c1ccccn1 (stereo unspecified) | 6.9% (active) |

From PubChem BioAssay AID1347420 (Sanford-Burnham Center for Chemical Genomics, 2020)
